Test systems include NCI-H23 lung; NCI-H226 lung; NCI-H322M lung; HOP-62 NSCLC; NCI-H460 lung; HOP-92 NSCLC; NCI-H522 lung; A549/ATCC NSCLC; 786-0 renal; COLO 205 colon; DU-145 prostate; K-562 leukemia; MALME-3M melanoma; MDA-MB-231 breast; RXF 393 renal; SF-268 CNS; SF-295 CNS; SF-539 CNS; UACC-257 melanoma; M14 melanoma.
Common to all, as to assay: NCI-60 one-dose screen, 48 h (100 = growth as untreated, 0 = no growth, -100 = all killed)
Common to all, as to settings: 10 µM unless noted

This is part of a sample that, as a whole, favours compounds with a hit. Of some 83,000 tested, about 20% had one in any assay.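 Interpretation: 100, growth as untreated; towards 0, rising growth inhibition; 0, no net growth; 0 to -100, cell death. Compounds scoring below 10 were considered active.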 A number with no mark means an inactive call. The source made the active and inactive calls.

Turning to `COc1ccc(/C(=C\c2cc(OC)c(OC)c(OC)c2)C(=O)N2CCCNCC2)cc1`, the growth with NCI-H23 lung was 104%; with NCI-H226 lung, 100%; in the assay with NCI-H322M lung, 103%; in the assay with HOP-62 NSCLC, 106%; in the assay with NCI-H460 lung, 110%; with HOP-92 NSCLC, 102%. In addition, the growth in the assay on NCI-H522 lung is 100%; in the assay on A549/ATCC NSCLC, 105%; in the assay on 786-0 renal it was 111%; in the assay with COLO 205 colon, 110%; in the assay with DU-145 prostate, 115%; in the assay with K-562 leukemia it was 108%. The growth in the assay on MALME-3M melanoma was 113%; in the assay with MDA-MB-231 breast it was 94%; in the assay with RXF 393 renal, 98.4%; in the assay with SF-268 CNS, 106%; in the assay on SF-295 CNS, 101%; with SF-539 CNS, 108%. Besides, the growth with UACC-257 melanoma was 102%; with M14 melanoma it was 105%.
Turning to `Cc1ccc(NC(=O)c2nc(S(C)=O)oc2-c2ccc(F)cc2)cc1Nc1nccc(-c2cccnc2)n1` (stereo not given), the growth in the assay with NCI-H23 lung is 50%; with NCI-H226 lung it was 51.7%; in the assay with NCI-H322M lung, 103%; in the assay with HOP-62 NSCLC, 58.2%; with NCI-H460 lung, 61.5%; in the assay with HOP-92 NSCLC it was 96.2%. The growth with NCI-H522 lung was 7.97% (active); in the assay on A549/ATCC NSCLC it was 95.4%; in the assay with 786-0 renal, 54.6%; in the assay with COLO 205 colon, 54%; with DU-145 prostate, 79.4%; in the assay on K-562 leukemia, -16.7% (active). The growth in the assay with MALME-3M melanoma is 34.7%; with MDA-MB-231 breast, 39%; with RXF 393 renal, 7.47% (active); in the assay on SF-268 CNS it was 54.4%; in the assay with SF-295 CNS, 86.4%; in the assay on SF-539 CNS, 69.4%. In addition, the growth is 87.3% in the assay on UACC-257 melanoma and 55.2% with M14 melanoma.
`C[C@]12CCc3nc(Nc4ccc(O)cc4)sc3C1=CC[C@@H]1[C@@H]2CC[C@]2(C)/C(=N/NC(N)=S)CC[C@@H]12`: the growth in the assay on NCI-H23 lung is 1.05% (active); in the assay on NCI-H226 lung it was 55.4%; in the assay on NCI-H322M lung it was 4.16% (active); with HOP-62 NSCLC, -24.5% (active); in the assay with NCI-H460 lung, -72% (active); in the assay with HOP-92 NSCLC it was -19.3% (active). Besides, the growth was -55.2% (active) in the assay with NCI-H522 lung; -26.7% (active) in the assay with A549/ATCC NSCLC; -73.6% (active) in the assay on 786-0 renal; -40.5% (active) with COLO 205 colon; -62.4% (active) in the assay with DU-145 prostate; -2.83% (active) in the assay with K-562 leukemia. Moreover, the growth with MALME-3M melanoma is -60.5% (active); with MDA-MB-231 breast, -40.4% (active); in the assay with RXF 393 renal it was -67.6% (active); with SF-268 CNS, -17% (active); with SF-295 CNS, -8.62% (active); in the assay on SF-539 CNS it was 5.79% (active). The results for the growth with UACC-257 melanoma and with M14 melanoma were -9.35% (active) and -23.8% (active), respectively.
Regarding `NNC(=O)Cc1ccccc1`, the growth with NCI-H23 lung is 93.2%; with NCI-H226 lung, 78.2%; in the assay on NCI-H322M lung, 74.2%; with HOP-62 NSCLC, 92.2%; in the assay with NCI-H460 lung it was 94.7%; with HOP-92 NSCLC it was -17.8% (active). Further, the growth is 77.6% with NCI-H522 lung; 86.3% with A549/ATCC NSCLC; 92.1% in the assay with 786-0 renal; 112% in the assay with COLO 205 colon; 104% in the assay on DU-145 prostate; 56.6% in the assay with K-562 leukemia. Also, the growth with MALME-3M melanoma is 99.7%; in the assay on MDA-MB-231 breast, 83.7%; with RXF 393 renal, 126%; in the assay on SF-268 CNS it was 86.4%; with SF-295 CNS, 79.7%; in the assay with SF-539 CNS, 92.5%. Moreover, the growth with UACC-257 melanoma was 122%; in the assay on M14 melanoma it was 74.5%.
`Cc1cc(C)c([O-])c(CN(C)CCN(C)Cc2cc(C)cc(C)c2[O-])c1.O=C([O-])c1cccc(C(=O)[O-])n1.[Ti+4]`: the growth is 10.4% with NCI-H23 lung; 31% in the assay on NCI-H226 lung; 8.44% (active) in the assay with NCI-H322M lung; 12.5% in the assay on HOP-62 NSCLC; -68.7% (active) with NCI-H460 lung; -53.1% (active) in the assay on HOP-92 NSCLC. Further, the growth in the assay on NCI-H522 lung is -47% (active); in the assay on A549/ATCC NSCLC, 23.3%; with 786-0 renal, 11.9%; with COLO 205 colon, 2.03% (active); in the assay on DU-145 prostate, 33.8%; with K-562 leukemia it was -1.84% (active). Moreover, the growth with MALME-3M melanoma is -45.7% (active); with MDA-MB-231 breast, 44.6%; with RXF 393 renal it was -43.5% (active); with SF-268 CNS, 23.9%; in the assay with SF-295 CNS, 12.8%; with SF-539 CNS, 7.18% (active). Further, the growth with UACC-257 melanoma is 19.8%; in the assay with M14 melanoma, -49.8% (active).
Regarding `O=C(Cn1nncc1CN1C(=O)CSC1=O)Nc1ccc(F)cc1`, the growth with NCI-H23 lung was 97.3%; with NCI-H226 lung it was 95.7%; in the assay with NCI-H322M lung it was 102%; in the assay on HOP-62 NSCLC it was 97.2%; with NCI-H460 lung, 103%; with HOP-92 NSCLC, 104%. Besides, the growth with NCI-H522 lung was 93.5%; with A549/ATCC NSCLC, 102%; with 786-0 renal, 102%; with COLO 205 colon it was 107%; in the assay on DU-145 prostate it was 105%; in the assay with K-562 leukemia, 104%. The growth in the assay on MALME-3M melanoma was 97.5%; in the assay with MDA-MB-231 breast, 109%; in the assay on RXF 393 renal, 108%; in the assay on SF-268 CNS it was 94.7%; in the assay on SF-295 CNS it was 103%; in the assay on SF-539 CNS it was 97.8%. Further, the results for the growth in the assay on UACC-257 melanoma and with M14 melanoma were 107% and 102%, respectively.
Regarding `CNC(=O)c1cc(Oc2ccc(NC(=O)c3nc(S(C)(=O)=O)sc3-c3ccc(F)cc3)cc2)ccn1`, the growth is 94.8% with NCI-H23 lung; 101% in the assay on NCI-H226 lung; 28.2% in the assay with NCI-H322M lung; 94.9% with HOP-62 NSCLC; 84.7% with NCI-H460 lung; 138% in the assay on HOP-92 NSCLC. In addition, the growth with NCI-H522 lung was 53.4%; in the assay on A549/ATCC NSCLC it was 94.8%; in the assay on 786-0 renal, 98.3%; with COLO 205 colon, 69.1%; in the assay with DU-145 prostate, -57.5% (active); with K-562 leukemia, 86.8%. Further, the growth is 94.5% in the assay on MALME-3M melanoma; 119% with MDA-MB-231 breast; 104% in the assay with RXF 393 renal; 98.8% in the assay on SF-268 CNS; 95.3% in the assay on SF-295 CNS; 97.4% in the assay with SF-539 CNS. Further, the growth with UACC-257 melanoma was 65.7%; with M14 melanoma it was 87.8%.
As to `CNC(=O)c1cc(Oc2ccc(NC(=O)c3nc(S(C)(=O)=O)n(C)c3-c3ccc(F)cc3)cc2)ccn1`, the growth is 79.1% in the assay on NCI-H23 lung; 87.4% in the assay on NCI-H226 lung; 62.5% in the assay on NCI-H322M lung; 91.3% in the assay with HOP-62 NSCLC; 59.4% with NCI-H460 lung; 77.3% in the assay on HOP-92 NSCLC. In addition, the growth is 84.5% with NCI-H522 lung; 82.5% in the assay with A549/ATCC NSCLC; 75.4% in the assay on 786-0 renal; 59.4% in the assay on COLO 205 colon; 56.9% in the assay with DU-145 prostate; 61% in the assay with K-562 leukemia. The growth was 77.5% with MALME-3M melanoma; 83% in the assay on MDA-MB-231 breast; 58.4% in the assay on RXF 393 renal; 70.4% with SF-268 CNS; 70.2% with SF-295 CNS; 85.6% in the assay with SF-539 CNS. For the same compound, the results for the growth in the assay with UACC-257 melanoma and with M14 melanoma were 96.4% and 50.4%, respectively.

(Values after PubChem BioAssay (NCI).)
